# From the supplement of paper PMC4954754
# ± gives the uncertainty stated by the source.
# System: HEK293T-Rex ERSE-FLuc
# Assay: ERSE-FLuc reporter activation, triplicate confirmation, relative to 500 nM thapsigargin (% of thapsigargin); higher = stronger ATF6/ERSE reporter activation
# Details: 6.8 µM; 18 h; screen: confirmation
# Protocol: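 HEK293T-Rex cells stably expressing the ERSE-firefly luciferase (BiP promoter, ATF6-preferring) or XBP1-splicing Renilla luciferase (IRE1/XBP1s) reporter, 1536-well plates, compound at 6.8 µM for 18 hr at 37 °C; luminescence read […] and expressed as % activation = 100*(compound - median DMSO)/(median 500 nM thapsigargin - median DMSO). Primary screen was single-pass; confirmation screen in triplicate (mean ± SD).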
row,SMILES,ERSE-FLuc reporter activation
1,CNC(=O)c1ccccc1Nc1cc(NC(=O)Cc2ccc(F)c(F)c2)ncc1C(F)(F)F,54.6 ± 9
2,Cc1ccc(C)c(/C=N/Nc2nncc3ccccc23)c1,29.7 ± 1.9
3,N#C/C(=C/c1ccc(O)c(O)c1)c1nc2ccccc2[nH]1,29.7 ± 1.1
4,Oc1ccc(-c2csc(-c3ccccc3)n2)cc1O,61.5 ± 5.1
5,CC(=Nc1ccc(O)cc1)c1sc2ccccc2c1O,27.4 ± 4.2
6,O=C(Nc1ccc2c(c1)OCCO2)C(=O)Nc1ccccc1Cl,27 ± 5.6
7,O=C(N/N=C/c1ccc(Cl)cc1)c1n[nH]c2c1CCCC2,42 ± 8.6
8,O=C(Nc1ccc(O)cc1)c1c(O)c2c([nH]c1=O)CCCC2,29.7 ± 1.1
9,Cc1ccc(O)c(NC(=O)c2cc(-c3cccnc3)on2)c1,70 ± 3.2
10,O=C(N/N=C\C(Br)=C\c1ccccc1)c1n[nH]c2c1CCCC2,35 ± 4.1
11,CN(C)c1ccc(C2C(C#N)=C(N)Oc3c2sc2ccccc32)cc1[N+](=O)[O-] (stereo not given),26 ± 0.29
12,CCCCNNC(=O)c1ccc(Br)cc1,60.9 ± 6
13,Cc1nc(-c2coc3c(O)c(O)ccc3c2=O)cs1,25.2 ± 4.1
14,O=[N+]([O-])c1ccccc1N/N=C/c1ccc(O)c(O)c1,43.3 ± 6.8
15,O=C(N/N=C\C(Cl)=C\c1ccccc1)c1n[nH]c2c1CCCC2,33.3 ± 7.3
16,COc1cccc(C(=O)Nc2nc3ccc(C)cc3s2)c1,32.2 ± 7.2
17,O=C(COC(=O)c1cc(O)c(O)c(O)c1)Nc1ccc(Br)cc1F,57.9 ± 11
18,Cc1cc(C)c(OCC(=O)N/N=C/c2ccc(O)c(O)c2)c(Br)c1,28.7 ± 6.2
19,Cc1ccc(C(=O)Nc2sc3c(c2C#N)CCC3)cc1,27.4 ± 2.7
20,N#C/C(=C/c1ccc(O)c(O)c1)c1nc2ccccc2s1,51.2 ± 8.1

row,SMILES,ERSE-FLuc reporter activation
1,COc1cccc(C2=NOC(C(=O)Nc3cc(C)ccc3O)C2)c1 (stereo not given),30.3 ± 8.3
2,COc1cccc(/C=N\NC(=O)c2n[nH]c3c2CCC3)c1,26.1 ± 2.5
3,Oc1ccc(/C=N/Nc2cccc(Cl)n2)c(O)c1,31 ± 7.1
4,O=C(N/N=C/c1ccc2c(c1)OCO2)c1cccc(F)c1,27.1 ± 2.4
5,O=C1c2cc(O)ccc2-c2ccc(O)cc21,25.6 ± 6
6,COc1cc2ccccc2cc1C(=O)N/N=C/c1cccs1,25.7 ± 4.6
7,Cc1ccc(O)c(NC(=O)c2cc(-c3ccc(F)cc3)on2)c1,31.9 ± 8.4
8,Cc1ccc(C(=O)Nc2ccccc2N)cc1,56.8 ± 4.5
9,Cc1ccc(O)c(NC(=O)CCc2ccccc2)c1,63.24 ± 0.61
10,COC(=O)c1ccc(C(=O)Nc2ccccc2N)cc1,32.9 ± 4.2
11,Oc1ccccc1/C=N\Nc1nc2ccccc2o1,26.6 ± 4.4
12,C/C(=N\NC(=O)c1n[nH]c2c1CCCC2)c1ccc2ccccc2c1,30.7 ± 2.6
13,O=C(N/N=C/c1cccc(Cl)c1Cl)c1ccccc1O,25.3 ± 1.4
14,COc1cccc(C(=O)/C=C/Nc2cc(C)ccc2O)c1,116 ± 7.9
15,N#Cc1c(NC(=O)/C=C/c2ccco2)sc2c1CCCC2,29.4 ± 2.5
16,COc1ccc(Nc2nccn3c(-c4ccsc4)cnc23)cn1,38.1 ± 6.9
17,COc1cccc(C(=O)Nc2sc3c(c2C#N)CC(C)CC3)c1 (stereo not given),28 ± 5.5
18,Cc1ccc(O)c(-c2cc(-c3cccs3)[nH]n2)c1,44.2 ± 7.9
19,O=C1NC(=Nc2ccc(F)cc2)S/C1=C\c1ccc(O)c(O)c1,32.4 ± 2.3
20,Cc1cnc(NC(=O)c2sc3nc4c(C)cccc4cc3c2N)s1,28.6 ± 7.1
